The values below come from PubChem BioAssay (EPA / NIEHS).

Each structure is given as a SMILES string. Calls of active or inactive are those of the source. How the source made its calls: active means hit-call score of the fitted dose curve at least 0.9, where 1 is the maximum; inactive means score below 0.9.

Experiment [1] is described as follows: ATG_ERE_CIS: Attagene CIS-FACTORIAL HepG2 Assay for Estrogen Response Element (ERE) (AID 2282940). The note with it: HepG2 ERE cis-reporter, Attagene RNA transcript; actives raise or lower the signal. A digest of the protocol:
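After a 24 h chemical treatment, RNA from reporter-transfected HepG2 cells is reverse-transcribed, PCR-amplified and fluorescently labelled. Fragments separated by capillary electrophoresis give reporter signal; DMSO serves as negative control.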

A short description of experiment [2]: ATG_Ets_CIS: Attagene CIS-FACTORIAL HepG2 Assay for human Erythroblast Transformation Specific (ETS) (AID 2282941). The conditions noted are these: HepG2 ETS cis-reporter transcription, actives raise or lower the signal. A digest of the protocol: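 Steps: transfect HepG2 with multiple reporter units; treat compound 24 h; isolate RNA, DNase-treat, reverse-transcribe; PCR-amplify, label with 6-FAM, digest with HpaI; separate by capillary electrophoresis. Activity fitted both directions versus DMSO.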

Experiment [3] has as its target Hepatocyte nuclear factor 3-beta (Homo sapiens) (UniProt Q9Y261). Nature of the experiment: ATG_FoxA2_CIS: Attagene CIS-FACTORIAL HepG2 Assay for human Forkhead box A2 (FOXA2) (AID 2282942). The conditions noted are these: HepG2 cis-reporter transcription factor activity, 24 h; actives raise or lower the signal. A digest of the protocol: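 HepG2 cells transiently transfected with multiple cis-regulated reporter transcription units, dosed for 24 h. Reporter mRNA measured by RT-PCR, 6-FAM labelling, HpaI digestion and capillary electrophoresis; bidirectional fitting against DMSO baseline.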

A short description of experiment [4]: ATG_FoxO_CIS: Attagene CIS-FACTORIAL HepG2 Assay for human Forkhead box O (FoxO) (AID 2282943). The conditions noted are these: HepG2 Attagene cis-reporter, FoxO element, mRNA; actives raise or lower the signal. Put shortly:
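24 h chemical exposure, HepG2 with transient cis-MRTU transfection. RNA extraction, oligo(dT) RT, reporter-specific PCR, primer-extension labelling, HpaI digestion, CE fragment analysis; bidirectional fit, DMSO baseline.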

The nature of experiment [5]: ATG_GATA_CIS: Attagene CIS-FACTORIAL HepG2 Assay for human GATA Binding Protein (AID 2282944). The conditions noted are these: HepG2 GATA cis-element reporter, Attagene multiplex mRNA; actives raise or lower the signal. Put shortly:
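Cells: HepG2, transiently transfected with cis-regulated reporter transcription units. Exposure: 24 h. Detection: RT-PCR plus capillary electrophoresis of FAM-labeled fragments. Analysis: bidirectional, DMSO as baseline.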

Experiment [6] is described as follows: ATG_GLI_CIS: Attagene CIS-FACTORIAL HepG2 Assay for human Zinc Finger Protein GLI1 (AID 2282945). The note with it: HepG2, Attagene cis-factorial reporter mRNA, GLI element; actives raise or lower the signal. A digest of the protocol: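 HepG2 cells transiently transfected with cis-promoter multiplexed reporter units report endogenous transcription factor activity. After 24 h chemical exposure, reporter mRNA was quantified by RT-PCR, 6-FAM labelling, HpaI digestion and capillary electrophoresis, with bidirectional fitting against DMSO.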

For experiment [7], the target named is Bile acid receptor (Homo sapiens) (UniProt Q96RI1). Nature of the experiment: ATG_IR1_CIS: Attagene CIS-FACTORIAL HepG2 Assay for human Nuclear Receptor Subfamily 1 Group H Member 4 (NR1H4), IR1 submotif (AID 2282946). The conditions noted are these: IR1 reporter transcription, actives raise or lower the signal. A digest of the protocol: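 Transient MRTU transfection, HepG2; 24 h dosing; RNA → RT-PCR → 6-FAM primer extension → HpaI digest → capillary electrophoresis fluorescence. Gain/loss of signal fitted relative to DMSO.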

A short description of experiment [8]: ATG_GRE_CIS: Attagene CIS-FACTORIAL HepG2 Assay for human Glucocorticoid Response Elements (GRE) (AID 2282947). The conditions noted are these: HepG2 GRE cis-reporter, Attagene multiplex mRNA; actives raise or lower the signal. Put shortly: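 HepG2 cells transiently transfected with multiple cis-promoter reporter units measure endogenous TF activity; 24 h compound exposure. Reporter mRNA quantified by RT-PCR, FAM labelling, HpaI digestion and capillary electrophoresis; bidirectional fit vs DMSO baseline.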

Experiment [9] in a line: ATG_ISRE_CIS: Attagene CIS-FACTORIAL HepG2 Assay for human Interferon Regulatory Factor 1 (IRF1) binding to an Interferon-Stimulated Response Element (ISRE) (AID 2282948). The conditions noted are these: HepG2 ISRE cis-reporter (Attagene), mRNA transcription readout; actives raise or lower the signal. Put shortly: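 Transfected HepG2 (multiple reporter transcription units, cis elements) dosed 24 h. RNA → oligo(dT) RT → PCR → 6-FAM primer extension → HpaI → CE. DMSO = negative control/baseline.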

Experiment [10] in a line: ATG_M_32_CIS: Attagene CIS-FACTORIAL HepG2 Assay for M32 Transcription Factor (Internal Marker) (AID 2282949).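 Further: background control marker of the multiplexed CIS panel rather than a real target.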 The note with it: HepG2 Attagene cis-factorial M32 reporter, mRNA; actives raise or lower the signal. A digest of the protocol: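 Internal background marker read-out: RT-PCR/capillary electrophoresis fluorescence of reporter transcripts from transiently transfected HepG2 cells after 24 h chemical exposure. Activity fitted bidirectionally relative to DMSO negative control.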

A word on the AC50: it is the concentration at which the activity in the assay is half-maximal.

Chain of Bile acid receptor (Homo sapiens) (Q96RI1 whole entry, looked up): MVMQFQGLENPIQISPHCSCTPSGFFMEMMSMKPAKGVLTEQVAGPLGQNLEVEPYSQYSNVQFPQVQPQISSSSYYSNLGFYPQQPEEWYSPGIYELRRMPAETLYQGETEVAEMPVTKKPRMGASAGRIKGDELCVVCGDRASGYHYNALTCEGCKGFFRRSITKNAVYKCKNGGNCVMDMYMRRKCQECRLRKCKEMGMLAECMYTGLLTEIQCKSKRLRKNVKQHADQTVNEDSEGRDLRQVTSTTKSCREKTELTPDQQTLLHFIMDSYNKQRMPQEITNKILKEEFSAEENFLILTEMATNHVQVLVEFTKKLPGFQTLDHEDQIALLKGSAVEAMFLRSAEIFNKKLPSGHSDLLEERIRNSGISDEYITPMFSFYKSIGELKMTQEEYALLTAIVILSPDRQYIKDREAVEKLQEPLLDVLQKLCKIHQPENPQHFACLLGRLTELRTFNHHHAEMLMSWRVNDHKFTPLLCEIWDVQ
Chain of Hepatocyte nuclear factor 3-beta (Homo sapiens) (Q9Y261 whole entry, looked up): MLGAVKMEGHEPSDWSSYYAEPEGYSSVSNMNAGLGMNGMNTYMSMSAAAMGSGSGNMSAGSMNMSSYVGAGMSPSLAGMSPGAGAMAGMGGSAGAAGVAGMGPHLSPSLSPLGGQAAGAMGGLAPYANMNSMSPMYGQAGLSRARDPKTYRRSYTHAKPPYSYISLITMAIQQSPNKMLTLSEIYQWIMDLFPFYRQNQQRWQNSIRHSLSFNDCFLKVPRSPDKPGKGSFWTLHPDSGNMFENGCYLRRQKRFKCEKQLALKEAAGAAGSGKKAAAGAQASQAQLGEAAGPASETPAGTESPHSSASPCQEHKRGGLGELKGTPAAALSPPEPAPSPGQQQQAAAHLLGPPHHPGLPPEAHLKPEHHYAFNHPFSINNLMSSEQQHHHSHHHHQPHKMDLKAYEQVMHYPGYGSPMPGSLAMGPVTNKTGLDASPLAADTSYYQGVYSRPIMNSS

For the molecule `CCOC(=O)/C=C(C)/C=C/C[C@@H](C)CCCC(C)C`, the call in experiment [1], in experiment [2], in experiment [3], in experiment [4] and in experiment [9] was inactive. For the same molecule, the half-maximal activity concentration (AC50) in experiment [5] is 158 µM (active); in experiment [6], 149 µM (active); in experiment [7] it was 41 µM (active); in experiment [8] it was 74.7 µM (active); in experiment [10], 157 µM (active).
On to `CCCCP(CCCC)CCCC`, for which the half-maximal activity concentration (AC50) in experiment [1] was 72.5 µM (active). Besides, the call in experiment [2], in experiment [3], in experiment [4], in [5], in [6] and in experiment [7] was inactive. The call in experiment [9] and in [10] was inactive.
As for `ClC1=C(Cl)[C@]2(Cl)[C@@H]3[C@@H](Cl)[C@@H](Cl)C[C@@H]3[C@@]1(Cl)C2(Cl)Cl`, the outcome in [1], in experiment [2], in experiment [3], in experiment [4], in experiment [5] and in experiment [6] was inactive. Also, the result in [7], in experiment [8], in [9] and in [10] was inactive.
`C=CC(=O)OCCCCCC(C)C`: the result in [1], in experiment [2], in experiment [3], in [4], in experiment [5] and in [6] was inactive. Further, the molecule was classed as inactive in experiment [7], in experiment [9] and in experiment [10].
In the case of `CCCCCCCCCl`, the molecule was called inactive in experiment [1], in experiment [2], in experiment [3], in [4], in experiment [5] and in experiment [6]. Moreover, the molecule was called inactive in experiment [7], in experiment [8], in experiment [9] and in [10].
For the molecule `Fc1ccc(C2(Cn3cncn3)OC2c2ccccc2Cl)cc1` (stereo unspecified), the molecule was classed as inactive in experiment [1], in experiment [2], in [3], in experiment [4], in experiment [5] and in experiment [6]. Further, the call in [7], in experiment [8], in experiment [9] and in [10] was inactive.
As to `N#CCc1ccc(Cl)cc1`, the molecule was called inactive in [1], in experiment [2], in experiment [3], in experiment [4], in [5] and in [6]. Also, the molecule was classed as inactive in [7], in experiment [8], in experiment [9] and in experiment [10].
With `ClCc1cccnc1`, the result in experiment [1], in experiment [3], in experiment [4], in [5], in experiment [6] and in experiment [7] was inactive. Besides, the call in [9] and in experiment [10] was inactive. The AC50 in experiment [2] was 81.3 µM (active); in experiment [8], 72.5 µM (active).
`COc1ccc(OC)c(C=O)c1`: the call in experiment [1], in experiment [2], in experiment [3], in experiment [4], in [5] and in experiment [6] was inactive. Moreover, the molecule was classed as inactive in [7], in [8], in [9] and in experiment [10].
Turning to `COS(=O)(=O)c1ccc(C)cc1`, the molecule was classed as inactive in experiment [1], in experiment [2], in experiment [3], in experiment [4], in experiment [5] and in [6]. The molecule was classed as inactive in experiment [7], in experiment [8], in experiment [9] and in experiment [10].
Take `CCc1ccccc1C`: the result in experiment [1], in experiment [2], in experiment [3], in experiment [4], in experiment [5] and in experiment [6] was inactive. The result in [7], in experiment [8], in [9] and in experiment [10] was inactive.
Consider `CCSC(C)CC1CC(=O)C(C(CC)=NOC/C=C/Cl)=C(O)C1` (stereo unspecified), for which the outcome in experiment [1], in experiment [2], in experiment [3], in [4], in experiment [5] and in [6] was inactive. For the same molecule, the call in [7], in [8], in [9] and in [10] was inactive.
Turning to `Clc1ccc(C2(Cn3cncn3)CC(Br)CO2)c(Cl)c1` (stereo unspecified), in experiment [1], the AC50 was 2.54 µM (active). For the same molecule, the call in [2], in experiment [3], in experiment [4], in [5], in experiment [6] and in experiment [7] was inactive. The call in experiment [8], in experiment [9] and in [10] was inactive.
For the molecule `O=C(Nc1ccc2[nH]ccc2c1)c1cc2cc(F)ccc2n1Cc1cccc(F)c1`, the call in experiment [1], in [2], in experiment [3], in [4], in experiment [5] and in experiment [6] was inactive. In addition, in [10], the molecule was called inactive. Further, the AC50 is 2.93 µM (active) in experiment [7], 17.6 µM (active) in experiment [8] and 18.2 µM (active) in experiment [9].
As for `CCOC(=O)CP(=O)(OCC)OCC`, the molecule was called inactive in experiment [1], in [2], in experiment [3], in experiment [4], in experiment [5] and in experiment [6]. The call in [7], in [9] and in experiment [10] was inactive.
With `O=C(OC1CCCCC1)c1ccccc1C(=O)OC1CCCCC1`, the AC50 in experiment [1] is 29.2 µM (active); in [7] it was 28.9 µM (active). Further, the molecule was called inactive in [2], in experiment [3], in experiment [4], in experiment [5], in experiment [6] and in experiment [8]. Also, the outcome in experiment [9] and in experiment [10] was inactive.
Consider `Clc1nc(Cl)nc(Cl)n1`, for which the molecule was called inactive in experiment [1], in experiment [2], in experiment [3], in [4], in experiment [5] and in [6]. Besides, the result in experiment [8], in experiment [9] and in [10] was inactive.
In the case of `O=[N+]([O-])c1c(Cl)c(Cl)cc(Cl)c1Cl`, the molecule was classed as inactive in experiment [1], in experiment [2], in experiment [3], in experiment [4], in experiment [5] and in experiment [6]. Further, the call in experiment [7] and in [9] was inactive. The concentration at half-maximal activity (AC50) in [10] is 0.0842 µM (active).
In the case of `COP(=S)(OC)Oc1ccc(S(=O)(=O)N(C)C)cc1`, the call in [1], in [2], in [3], in [4], in experiment [5] and in experiment [6] was inactive. The molecule was classed as inactive in experiment [8], in experiment [9] and in experiment [10].
`CC(C)CCCCCCOC(=O)c1ccccc1C(=O)OCCCCCCC(C)C`: the result in experiment [1], in experiment [2], in experiment [3], in [4], in experiment [5] and in [6] was inactive. The result in experiment [7], in [9] and in experiment [10] was inactive.
On to `COP(=S)(OC)Oc1cc(Cl)c(Cl)cc1Cl`, for which the AC50 in [1] was 75.6 µM (active). Besides, the molecule was classed as inactive in [2], in experiment [3], in experiment [4], in experiment [5], in experiment [6] and in [8]. Moreover, the call in experiment [9] and in experiment [10] was inactive.
As for `C[C@H]1O[C@@H](O[C@H]2[C@@H](O)C[C@H](O[C@H]3[C@@H](O)C[C@H](O[C@H]4CC[C@@]5(C)[C@H](CC[C@@H]6[C@@H]5CC[C@]5(C)[C@@H](C7=CC(=O)OC7)CC[C@]65O)C4)O[C@@H]3C)O[C@@H]2C)C[C@H](O)[C@@H]1O`, the result in experiment [1], in experiment [3], in [6], in experiment [7] and in [10] was inactive. For the same molecule, the concentration at half-maximal activity (AC50) was 0.0564 µM (active) in experiment [2], 0.472 µM (active) in experiment [4], 0.131 µM (active) in experiment [5] and 0.254 µM (active) in experiment [9].
